Test results from PubChem BioAssay.

System: Lefty1
Assay: Lefty1 protein binding to printed compounds – biochemical, small-molecule microarray, 635/667 nm fluorescence, primary screen (AID 1139)
Conditions: fluorescence 635/667, higher = more signal

Structure (SMILES) | composite z-score
O=C1[C@H]2[C@H]3[C@H](O)[C@H](O)CC(=NOC[C@@H](O)COCc4ccco4)[C@@H]3CC[C@H]2C(=O)N1C[C@@H]1CCCO1 | 1.17
CC(C)=NOC[C@@H](C)[C@H](OCc1ccccc1)C(C)C | -0.458
C=CC[C@@H]1C=C[C@H](ON=C(C)CCN2CCc3nc(-c4ccccc4)c(-c4ccccc4)cc3C2)[C@@H](CO)O1 | 0.736
CC(=O)OC[C@H]1OC(ON=CC[C@@H]2C=C[C@H](OC(C)=O)[C@@H](COC(C)=O)O2)[C@H](OC(C)=O)[C@@H](OC(C)=O)[C@@H]1OC(C)=O (some centres not stated) | -0.101
CON=CC[C@@H]1C=C[C@H](OC(C)=O)[C@@H](COC(C)=O)O1 | 0.596
COC(=O)CC=C[C@@H](C)[C@@H](C=NO[C@@H]1O[C@H](COC(C)=O)[C@@H](OC(C)=O)[C@H](OC(C)=O)[C@H]1OC(C)=O)OC | -0.268
COC(=O)CC=C[C@@H](C)[C@@H](C=NO[C@H](C)c1cn([C@H](CO)Cc2ccccc2)nn1)NS(=O)(=O)c1ccc(C)cc1 | 0.19
CCOC(=O)[C@H](CC(C)C)NC(=O)CCC1CC(OC(=O)NCc2cccc3ccccc23)CC2(CCCC(COC(=O)NCC3CCCCC3)O2)O1 (some centres not stated) | 0.733
COc1cccc([C@H]2Oc3ccc(OC)cc3C(=NO[C@H](C)c3cn([C@H](CO)Cc4ccccc4)nn3)[C@@H]2O)c1 | 0.0027
CCOC(=O)[C@H](Cc1ccccc1)NC(=O)CCC1CC(OC(=O)NCCc2ccc(F)cc2)CC2(CCCC(COC(=O)NCCCN3CCCC3=O)O2)O1 (some centres not stated) | 0.461
COC(=O)[C@H](C)NC(=O)CCC1CC(OC(=O)NCCc2ccc(F)cc2)CC2(CCCC(COC(=O)NCCC(C)C)O2)O1 (some centres not stated) | 0.899
O=C1C=C[C@@H](O)[C@@H]2[C@@H]3C(=O)N(c4ccc(F)cc4F)C(=O)[C@@H]3CC[C@@H]12 | 0.564
CCOC(=O)[C@H](CC(C)C)NC(=O)CCC1CC(OC(=O)NCc2cccc3ccccc23)CC2(CCCC(COC(=O)NCCCN3CCCC3=O)O2)O1 (some centres not stated) | 0.925
CCOC(=O)[C@H](CC(C)C)NC(=O)CCC1CC(OC(=O)NCc2cccc3ccccc23)CC2(CCCC(COC(=O)NCCc3ccc(Cl)cc3)O2)O1 (some centres not stated) | 0.863
CO[C@H]1COC(=O)CC=C[C@@H](C)[C@H](NS(=O)(=O)c2ccc(C)cc2)COC(=O)CCC[C@@H]1C | 0.962
CC(=O)OC[C@H]1O[C@@H](ON=C(C)CCN2CCCc3nc(C)c(C)cc32)[C@H](OC(C)=O)[C@@H](OC(C)=O)[C@@H]1OC(C)=O | 0.889
CCOC(=O)CCN1C(=O)[C@H]2[C@H]3[C@H](O)[C@H](O)CC(=NNC(=O)OCc4ccccc4)[C@@H]3CC[C@H]2C1=O | 0.699
CC=CC1=C(CO)C(=O)[C@@H]2O[C@@H]2C1=O | 1.34
O=C1[C@H]2[C@H]3[C@H](O)[C@H](O)CC(=NOCc4ccccc4)[C@H]3CC[C@H]2C(=O)N1Cc1ccc2c(c1)OCO2 | 0.397

Structure (SMILES) | composite z-score
COC(=O)CC=C[C@@H](C)[C@@H](C=NOCC[C@@H]1C=C[C@H](OC(C)=O)[C@@H](COC(C)=O)O1)OC | 0.66
O=C(NN=C1C[C@@H](O)[C@@H](O)[C@@H]2[C@@H]3C(=O)N(Cc4ccccc4)C(=O)[C@@H]3CC[C@@H]12)OCc1ccccc1 | 0.321
CO[C@H]1COC(=O)CCC[C@@H](C)[C@H](OC)COC(=O)[C@@H]2CCCN2C(=O)CC=C[C@@H]1C | 1.44
CCOC(=O)[C@H](CC(C)C)NC(=O)CCC1CC(OC(=O)NCc2ccc3c(c2)OCO3)CC2(CCCC(COC(=O)NCc3cccc(C(F)(F)F)c3)O2)O1 (some centres not stated) | 0.389
CC(C)CON=C1C[C@@H](O)[C@@H](O)[C@@H]2[C@@H]3C(=O)N(c4ccc(F)cc4F)C(=O)[C@@H]3CC[C@H]12 | 1.13
CO[C@@H]1COC(=O)CC=C[C@@H](C)[C@@H]2C=C[C@H](O)[C@@H](COC(=O)CC=C[C@H]1C)O2 | 1.66
CC(CCN1CCc2nc(-c3ccccc3)c(-c3ccccc3)cc2C1)=NOC[C@@H](O)COCc1ccco1 | 1.03
C[C@H]1CC[C@H]2C(=O)O[C@H](COc3ccc(C(C)(C)C)cc3)CN2[C@@H]1c1ccc(Br)cc1 | 0.395
CCC1=NOC(CCC2CC(OC(=O)NCc3cccc4c3OCO4)CC3(CCCC(COC(=O)NCCc4ccccc4OC)O3)O2)C1 (configuration not stated) | -0.0134
C=CC[C@@H]1C=C[C@H](ON=C2[C@H]3CCn4c(=O)n(-c5ccccc5)c(=O)n4[C@H]3[C@H](O)[C@@H]3O[C@H]23)[C@@H](CO)O1 | 0.96
O=C1[C@H]2[C@H]3[C@H](O)[C@H](O)CC(=NOCc4ccccc4)[C@@H]3CC[C@H]2C(=O)N1C[C@@H]1CCCO1 | -0.0955
CC(=O)OC[C@H]1O[C@H](C#Cc2ccccc2)C=C[C@@H]1OC(C)=O | 0.517
CCOC(=O)[C@H](CC(C)C)NC(=O)CCC1CC(OC(=O)NCCc2ccc(F)cc2)CC2(CCCC(COC(=O)NCCOc3ccccc3)O2)O1 (some centres not stated) | 1.35
C#CCCCON=C1C[C@@H](O)[C@@H](O)[C@@H]2[C@@H]3C(=O)N(CC)C(=O)[C@@H]3CC[C@@H]12 | 0.289
CC(C)=CCCC(C)=CCON=C1C[C@@H](O)[C@@H](O)[C@@H]2[C@@H]3C(=O)N(c4cccc(Oc5ccccc5)c4)C(=O)[C@@H]3CC[C@@H]12 | 0.514
O=C1[C@H]2[C@H]3[C@H](O)[C@H](O)CC(=NOC[C@@H](O)COCc4ccco4)[C@H]3CC[C@H]2C(=O)N1C[C@@H]1CCCO1 | 1.34
CC(CCN1CCc2nc(-c3ccccc3)c(-c3ccccc3)cc2C1)=NOC[C@@H](O)[C@H]1O[C@@H]2OC(C)(C)O[C@@H]2[C@H]1O | 1.07
CCOC(=O)[C@H](CC(C)C)NC(=O)CCC1CC(OC(=O)NCc2ccc3c(c2)OCO3)CC2(CCCC(COC(=O)NCCCN3CCCC3=O)O2)O1 (some centres not stated) | 0.803
